From PubChem BioAssay AID1159580 (chemical genetic matrix, 2015)
Out of some 5,500 compounds screened, about 2,000 (36%) were called active. About 18% were inconclusive and are not listed. Cut-off read from the data, not from the text of the source: active = normalized growth mostly below about 0.91 (no sharp cut-off); inconclusive = no clear call, values can overlap the other calls; inactive = mostly above about 0.92. Some of the results follow.

Experiment: chemical genetic growth profiling, strain panel (AID 1159580);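 note: tested at 20 µM; growth read once vehicle control cultures reached saturation at 30 °C; 1 = growth at the plate median or of vehicle wells; lower values mean less growth of the strain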
Details: growth OD

Measured: normalized growth

C[C@H]1CC2C([C@@H](O)C[C@@]3(C)C2CC[C@]3(O)C(=O)CO)[C@@]2(C)C=CC(=O)C=C12 (some centres not stated)
inactive: S. cerevisiae deletion strains, locus YJR075W, strain HOC1, hits give low values 1.01 | S. cerevisiae deletion strains, locus YKL009W, strain mrt4, hits give low values 0.997 | S. cerevisiae deletion strains, locus YKL068W, hits give low values 0.999 | S. cerevisiae deletion strains, locus YKL085W, strain MDH1 (second series), hits give low values 1 | S. cerevisiae deletion strains, locus YKL085W, strain MDH1, hits give low values 1 | S. cerevisiae deletion strains, locus YKL160W, strain elf1, hits give low values 0.975 | S. cerevisiae deletion strains, locus YKL190W, strain CNB1, hits give low values 0.995 | S. cerevisiae deletion strains, locus YKR001C, strain vps1, hits give low values 1.02 | S. cerevisiae deletion strains, locus YKR026C, strain gcn3, hits give low values 0.999 | S. cerevisiae deletion strains, locus YKR091W, strain srl3, hits give low values 1.01 | S. cerevisiae deletion strains, locus YLL001W, strain dnm1, hits give low values 0.96 | S. cerevisiae deletion strains, locus YLL026W, hits give low values 0.982 | S. cerevisiae deletion strains, locus YLL041C, strain sdh2, hits give low values 1.01 | S. cerevisiae deletion strains, locus YLR027C, strain aat2, hits give low values 0.985 | S. cerevisiae deletion strains, locus YLR039C, strain RIC1, hits give low values 0.982 | S. cerevisiae deletion strains, locus YLR058C, strain SHM2, hits give low values 0.999 | S. cerevisiae deletion strains, locus YLR102C, strain apc9, hits give low values 1.02 | S. cerevisiae deletion strains, locus YLR113W, strain HOG1, hits give low values 1.03 | S. cerevisiae deletion strains, locus YLR221C, strain rsa3, hits give low values 1.01 | S. cerevisiae deletion strains, locus YLR258W, strain gsy2, hits give low values 1.01 | S. cerevisiae deletion strains, locus YLR262C, strain YPT6 (second series), hits give low values 0.968 | S. cerevisiae deletion strains, locus YLR262C, strain YPT6, hits give low values 0.996 | S. cerevisiae deletion strains, locus YLR268W, strain sec22, hits give low values 1.07 | S. cerevisiae deletion strains, locus YLR320W, strain mms22, hits give low values 0.989 | S. cerevisiae deletion strains, locus YLR330W, strain CHS5, hits give low values 0.999 | S. cerevisiae deletion strains, locus YLR342W, strain FKS1 (second series), hits give low values 1.01 | S. cerevisiae deletion strains, locus YLR342W, strain FKS1, hits give low values 0.985 | S. cerevisiae deletion strains, locus YLR357W, strain rsc2, hits give low values 0.996 | S. cerevisiae deletion strains, locus YLR370C, strain arc18, hits give low values 0.992 | S. cerevisiae deletion strains, locus YLR371W, strain rom2, hits give low values 1.01 | S. cerevisiae deletion strains, locus YLR384C, strain iki3, hits give low values 0.996 | S. cerevisiae deletion strains, locus YLR418C, strain cdc73, hits give low values 1.01 | S. cerevisiae deletion strains, locus YML016C, strain PPZ1, hits give low values 1.01 | S. cerevisiae deletion strains, locus YML032C, strain rad52, hits give low values 1.04 | S. cerevisiae deletion strains, locus YML120C, strain ndi1, hits give low values 0.973 | S. cerevisiae deletion strains, locus YML124C, strain tub3, hits give low values 1.01 | S. cerevisiae deletion strains, locus YMR058W, strain fet3, hits give low values 0.994 | S. cerevisiae deletion strains, locus YMR078C, strain ctf18, hits give low values 1.01 | S. cerevisiae deletion strains, locus YMR125W, strain sto1, hits give low values 1.01 | S. cerevisiae deletion strains, locus YMR129W, hits give low values 1 | S. cerevisiae deletion strains, locus YMR205C, strain PFK2, hits give low values 0.993 | S. cerevisiae deletion strains, locus YMR223W, strain ubp8, hits give low values 0.986 | S. cerevisiae deletion strains, locus YMR231W, strain pep5, hits give low values 0.991 | S. cerevisiae deletion strains, locus YMR263W, strain SAP30, hits give low values 1 | S. cerevisiae deletion strains, locus YMR307W, strain GAS1, hits give low values 1 | S. cerevisiae deletion strains, locus YNL067W, strain RPL9B, hits give low values 1.03 | S. cerevisiae deletion strains, locus YNL071W, strain lat1, hits give low values 1 | S. cerevisiae deletion strains, locus YNL128W, strain TEP1, hits give low values 0.982 | S. cerevisiae deletion strains, locus YNL153C, strain GIM3, hits give low values 1.01 | S. cerevisiae deletion strains, locus YNL183C, strain NPR1, hits give low values 0.994 | S. cerevisiae deletion strains, locus YNL209W, strain ssb2, hits give low values 1.02 | S. cerevisiae deletion strains, locus YNL233W, strain BNI4, hits give low values 1.01 | S. cerevisiae deletion strains, locus YNL248C, strain rpa49, hits give low values 1.01 | S. cerevisiae deletion strains, locus YNL250W, strain rad50, hits give low values 1.01 | S. cerevisiae deletion strains, locus YNL271C, strain bni1, hits give low values 1.01 | S. cerevisiae deletion strains, locus YNL298W, strain CLA4, hits give low values 1.01 | S. cerevisiae deletion strains, locus YNL307C, strain MCK1, hits give low values 1.02 | S. cerevisiae deletion strains, locus YNL322C, strain KRE1 (second series), hits give low values 1 | S. cerevisiae deletion strains, locus YNL322C, strain KRE1, hits give low values 0.992 | S. cerevisiae deletion strains, locus YNR049C, strain mso1, hits give low values 1 | S. cerevisiae deletion strains, locus YNR052C, strain pop2, hits give low values 1.02 | S. cerevisiae deletion strains, locus YOL006C, strain TOP1, hits give low values 1.04 | S. cerevisiae deletion strains, locus YOL012C, strain htz1 1.61 | S. cerevisiae deletion strains, locus YOL147C, strain pex11, hits give low values 1.01 | S. cerevisiae deletion strains, locus YOR001W, strain rrp6, hits give low values 0.966 | S. cerevisiae deletion strains, locus YOR061W, strain CKA2, hits give low values 1 | S. cerevisiae deletion strains, locus YOR069W, strain VPS5, hits give low values 1 | S. cerevisiae deletion strains, locus YOR070C, strain gyp1, hits give low values 1 | S. cerevisiae deletion strains, locus YOR080W, strain dia2, hits give low values 0.986 | S. cerevisiae deletion strains, locus YOR083W, strain WHI5, hits give low values 0.959 | S. cerevisiae deletion strains, locus YOR106W, strain vam3, hits give low values 0.987 | S. cerevisiae deletion strains, locus YOR136W, strain idh2, hits give low values 1.01 | S. cerevisiae deletion strains, locus YOR144C, strain elg1, hits give low values 1.01 | S. cerevisiae deletion strains, locus YOR184W, strain ser1, hits give low values 1 | S. cerevisiae deletion strains, locus YOR231W, strain MKK1, hits give low values 1.02 | S. cerevisiae deletion strains, locus YOR265W, strain rbl2, hits give low values 0.995 | S. cerevisiae deletion strains, locus YOR270C, strain vph1, hits give low values 1.02 | S. cerevisiae deletion strains, locus YOR290C, strain snf2, hits give low values 1 | S. cerevisiae deletion strains, locus YOR316C, strain cot1, hits give low values 1.01 | S. cerevisiae deletion strains, locus YPL051W, strain arl3, hits give low values 0.988 | S. cerevisiae deletion strains, locus YPL055C, strain LGE1, hits give low values 0.982 | S. cerevisiae deletion strains, locus YPL078C, strain atp4, hits give low values 0.959 | S. cerevisiae deletion strains, locus YPL106C, strain sse1, hits give low values 1.02 | S. cerevisiae deletion strains, locus YPL240C, strain hsp82, hits give low values 1.01 | S. cerevisiae deletion strains, locus YPL241C, strain CIN2, hits give low values 0.996 | S. cerevisiae deletion strains, locus YPL256C, strain CLN2, hits give low values 1.1 | S. cerevisiae deletion strains, locus YPR119W, strain clb2, hits give low values 1.01 | S. cerevisiae deletion strains, locus YPR141C, strain kar3, hits give low values 1.01 | S. cerevisiae deletion strains, locus YPR163C, strain tif3, hits give low values 1.02 | S. cerevisiae deletion strains, locus YPR167C, strain met16, hits give low values 1.01 | S. cerevisiae deletion strains, strain wtn01, hits give low values 1.03 | S. cerevisiae strains, strain wild type, hits give low values 0.998
